Sm TGR block – S. mansoni TGR enzyme inhibition; Q962Y6; purified TGR, DTNB reduction, TNB absorbance 405 nm; Potency, µM (series often up to 114 µM), for inactives: at the top dose activity change, negative = inhibition, hits mostly inhibitors; hit rate 3% among 360,000; AID 485364; also: nearly all actives have a fitted effect of over 60% in size
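Kinetic colorimetric format: TGR-catalysed, NADPH-driven DTNB reduction monitored via TNB absorbance. Enzyme dispensed at 20 nM; compound exposure 15 min at room temperature before reaction start.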
AmpC no deterg – inhibitors of E. coli AmpC beta-lactamase without detergent; P00811; AmpC nitrocefin hydrolysis, absorbance 480 nm, 0.0001% Triton; Potency, µM (titrated, usually from 57.1 µM), for inactives: at the highest dose activity change, negative = inhibition, most hits filed as inhibitors; hit rate 0.52% among 330,000;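 also: plate controls were no compound for no effect and no enzyme for full effect; nearly all actives have a fitted effect of over 20% in size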
Target sequence (P00811 whole entry, looked up): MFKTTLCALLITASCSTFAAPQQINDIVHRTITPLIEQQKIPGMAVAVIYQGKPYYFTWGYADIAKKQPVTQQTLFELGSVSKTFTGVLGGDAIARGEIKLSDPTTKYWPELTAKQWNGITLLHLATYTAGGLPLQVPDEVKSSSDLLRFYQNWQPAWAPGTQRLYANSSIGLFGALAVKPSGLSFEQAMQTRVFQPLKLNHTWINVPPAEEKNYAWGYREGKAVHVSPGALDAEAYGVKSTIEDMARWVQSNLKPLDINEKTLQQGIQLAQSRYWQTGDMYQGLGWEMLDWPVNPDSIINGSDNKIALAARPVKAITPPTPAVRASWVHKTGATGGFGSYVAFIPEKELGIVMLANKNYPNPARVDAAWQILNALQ
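AmpC (5.3 nM in the dispensed reagent) in 20 mM phosphate pH 7.0 with 0.01% (detergent screen) or 0.0001% Triton X-100 was preincubated with compounds for 15 min at room temperature. Nitrocefin was then added from an 800 uM solution, and hydrolysis was followed at 480 nm.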
AmpC detergent – blocks E. coli AmpC beta-lactamase in detergent assay; P00811; AmpC hydrolysis of nitrocefin, absorbance 480 nm, 0.01% Triton; Potency, µM (highest dose often 114 µM), for inactives: at the top dose activity change, negative = inhibition, actives largely listed as inhibitors; hit rate 0.041% among 370,000; AID 485294;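 also: 0% = no-compound wells and -100% = no-enzyme wells; nearly all actives have a fitted effect of over 25% in size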
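20 mM phosphate pH 7.0 + 0.01% (detergent screen) or 0.0001% Triton X-100; 5.3 nM AmpC reagent; cpd preinc 15 min RT; nitrocefin (800 uM stock) to start; A480 q20 s × 4 min; Activity was normalised to no-enzyme and no-compound control wells.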
The depositor's hits bear a star; [ ] = another dose, or the depositor's remark. Hits are enriched below; roughly 3.3% of the tested compounds scored in any of these assays. Calls follow the shape of the dose curve; as a rule, active = well fitted curve in the direction sought with a large enough effect; inconclusive = small, poorly fitted or top-dose-only effect, or another doubt; inactive = no such curve, though single readings can be large; an effect the other way counts as inactive or inconclusive. Unless noted, % is scaled to controls: 0 for no effect and ±100 for the full control effect; potency is read from the fitted curve at half-maximal effect.

Results for CNC(=O)/C(=C\c1ccco1)NC(=O)c1ccco1 ?
Sm TGR block: inconclusive; AmpC no deterg: -12%; AmpC detergent: -8%

How did COC(=O)[C@@H]1C[C@@H]2CC[C@@H](O)C[C@@H]2N1Cc1ccccc1OS(=O)(=O)c1ccc(C)cc1 do in these assays?
Sm TGR block: 28µM*; AmpC no deterg: 72%; AmpC detergent: 1%

Results for COc1ccc(C(=O)NCc2nc(-c3cccc(C)c3)no2)cc1OC ?
Sm TGR block: 0%; AmpC detergent: 5%

Results for CCOC(=O)Cc1csc(NC(=O)CS(=O)(=O)Cc2ccccc2)n1 ?
Sm TGR block: -1%; AmpC no deterg: -29%; AmpC detergent: inconclusive

What do the screens show for `Cc1ccc(C)c(N2CCN(S(=O)(=O)c3ccc(F)c(C(=O)Nc4ccc(Cl)cc4Cl)c3)CC2)c1`?
Sm TGR block: -11%; AmpC detergent: 5%

What do the screens show for `CCOc1ccc(CNC(=O)c2cc3cc(S(=O)(=O)N4CCCCC4)ccc3n2C)cc1`?
Sm TGR block: 3%; AmpC detergent: 9%

How did O=C(CSc1ccsc1[N+](=O)[O-])Nc1cc(F)ccc1F do in these assays?
Sm TGR block: 35µM*; AmpC no deterg: -54%; AmpC detergent: -1%

How did Cc1ccc(-c2nn(-c3ccccc3)cc2/C=N/NC(=O)c2ccncc2)o1 do in these assays?
Sm TGR block: -68%; AmpC no deterg: -24%[11.4 µM]; AmpC detergent: -7%

How did Clc1ccc(CSc2ccc(-c3ccccn3)nn2)cc1 do in these assays?
Sm TGR block: 5%; AmpC no deterg: -10%; AmpC detergent: 0%

How did Cc1cccc(C)c1Nc1sc(C(=O)c2ccccc2)c(N)c1C(=O)Nc1ccc(F)cc1 do in these assays?
Sm TGR block: 0%; AmpC detergent: 12%

Results for O=C(C1=NN[C@@H]2C(=O)N(c3ccccc3C(F)(F)F)C(=O)[C@H]12)c1ccc2ccccc2n1 ?
Sm TGR block: -11%; AmpC no deterg: 12%; AmpC detergent: -1%

Results for CC1=C(C(=O)OC2CCCC2)C(c2ccc(F)cc2F)CC(=O)N1 (stereo not drawn) ?
Sm TGR block: 0%; AmpC detergent: 13%

How did O=[N+]([O-])c1cc([N+](=O)[O-])c2nonc2c1Nc1ccccc1O do in these assays?
Sm TGR block: 50µM*; AmpC no deterg: -22%; AmpC detergent: -1%

How did CCCCn1c(N)c(N(CCOC)C(=O)c2ccc(N3C(=O)CCC3=O)cc2)c(=O)[nH]c1=O do in these assays?
Sm TGR block: -1%; AmpC no deterg: -12%; AmpC detergent: -6%

What do the screens show for `Cc1ccc(O)c(-c2n[nH]c3c2C(c2ccc(F)cc2)N(Cc2ccco2)C3=O)c1` (stereo not drawn)?
Sm TGR block: -26%; AmpC detergent: -5%

Results for CN(C)CCCNc1oc(/C=C/c2ccc(F)cc2)nc1C#N ?
Sm TGR block: 1%; AmpC detergent: 15%

How did COc1ccc(/C=C2/C(=O)NC(=O)N(Cc3ccco3)C2=O)cc1 do in these assays?
AmpC no deterg: 23%; AmpC detergent: 11%

What do the screens show for `CC(C)Oc1ccc(C2c3c(oc4ccccc4c3=O)C(=O)N2CCCN2CCOCC2)cc1` (stereo not drawn)?
Sm TGR block: 40µM*; AmpC no deterg: 82%; AmpC detergent: 0%

How did O=C(CSc1nnc2scc(-c3ccccc3)n12)Nc1ccc(Cl)cc1 do in these assays?
Sm TGR block: -2%; AmpC detergent: 8%

Results for O=C(c1ccc2c(c1)N(Cc1ccc(Cl)cc1)C(=O)c1ccccc1S2=O)N1CCC(Cc2ccccc2)CC1 (stereo not drawn) ?
Sm TGR block: 0%; AmpC detergent: -12%

What do the screens show for `COc1ccc(-c2nnc(SCC(=O)c3ccc([N+](=O)[O-])cc3)o2)cc1OC`?
Sm TGR block: -2%; AmpC detergent: 23%

What do the screens show for `O=C(CN1CC(=O)Nc2ccccc21)Nc1ccc(F)c(F)c1`?
Sm TGR block: 32µM*; AmpC no deterg: -37%; AmpC detergent: 1%

What do the screens show for `O=C(Nc1cccc(S(=O)(=O)NC2=NCCC2)c1)c1cc(-c2ccco2)nc2ccccc12`?
Sm TGR block: 18µM*; AmpC no deterg: -57%; AmpC detergent: -1%

Results for CCOc1cc(CNc2ccc3c(c2)CCC3)ccc1O ?
Sm TGR block: inconclusive; AmpC no deterg: -22%; AmpC detergent: 2%

What do the screens show for `Cc1ccccc1CNC(=O)c1ccc2nc(SCc3ccc(F)cc3)n(C)c2c1`?
Sm TGR block: -4%; AmpC detergent: 21%

Results for COc1ccc(C2=CC(c3ccc(Cl)cc3)n3cnnc3N2)cc1OC (stereo not drawn) ?
Sm TGR block: 25µM*; AmpC no deterg: 109%; AmpC detergent: inconclusive

What do the screens show for `O=C(Nc1ccc(Br)cc1)c1ccc(F)c(S(=O)(=O)N2CCc3ccccc32)c1`?
Sm TGR block: 3%; AmpC detergent: -2%

How did Cc1cccc(NC(=S)NCc2ccncc2)c1C do in these assays?
Sm TGR block: inconclusive; AmpC no deterg: -20%; AmpC detergent: -2%

How did COc1ccc(-n2c(=O)c3c4c(sc3n(Cc3ccc(F)cc3)c2=O)CCCC4)c(OC)c1 do in these assays?
Sm TGR block: -3%; AmpC detergent: 9%

What do the screens show for `CCSc1nnc(NC(=O)C(C)C)s1`?
Sm TGR block: 0%; AmpC no deterg: -13%; AmpC detergent: -12%

How did CCc1nc(N2CCN(C(=O)c3ccco3)CC2)c(C#N)c2c1COC(C)(C)C2 do in these assays?
Sm TGR block: 0%; AmpC no deterg: 58%; AmpC detergent: -12%

How did c1ccc(COCC2CCNCC2)cc1 do in these assays?
Sm TGR block: 1%; AmpC no deterg: 1%; AmpC detergent: inconclusive

How did Cc1ccc(C(=O)OCC(=O)Nc2ccccc2)cc1NC(=O)c1ccco1 do in these assays?
Sm TGR block: 0%; AmpC no deterg: -25%; AmpC detergent: -10%

How did COc1ccc(NC(=O)C2CCN(S(=O)(=O)c3cccc4cccnc34)CC2)cc1 do in these assays?
Sm TGR block: 6%; AmpC no deterg: 56µM*; AmpC detergent: 3%

What do the screens show for `CC(=O)c1coc2c1cc(O)c1ccccc12`?
Sm TGR block: 0%; AmpC no deterg: -10%; AmpC detergent: inconclusive

How did OCC#Cc1ncc(C(F)(F)F)cc1Cl do in these assays?
Sm TGR block: 45µM*; AmpC no deterg: -19%; AmpC detergent: 1%

Results for O=C1CC(c2ccco2)=Nc2ccccc2N1 ?
Sm TGR block: 45µM*; AmpC no deterg: -11%; AmpC detergent: -4%

How did COCCNC(=O)c1ccc(-c2nc(CS(=O)(=O)c3ccccc3)c(C)o2)cc1 do in these assays?
Sm TGR block: 22µM*; AmpC detergent: -1%
